A short description of assay [1]: NCI Yeast Anticancer Drug Screen. Data for the rad50 strain (AID 155).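 Further: 0% = growth of vehicle-only cultures of the same strain.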 As to conditions: S. cerevisiae rad50 strain growth inhibition, stronger effect = higher value. In outline: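 A DNA repair-deficient yeast mutant serves as the test organism; compound-induced growth inhibition is calculated against vehicle-treated cells.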
A short description of assay [2]: NCI Yeast Anticancer Drug Screen. Data for the mec2-1 strain (AID 157). The settings on record: S. cerevisiae mec2-1 strain, stronger effect = higher value. In outline: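 Cells of the genetically defined mec2-1 yeast strain are incubated with test compound. Inhibition of growth is calculated against vehicle-treated controls.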
Assay [3] is described as follows: NCI Yeast Anticancer Drug Screen. Data for the sgs1 mgt1 strain (AID 161).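 Further: 0% = growth of cultures given vehicle only.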 As to conditions: S. cerevisiae sgs1 mgt1 strain, stronger effect = higher value. A digest of the protocol:
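Inhibition of yeast growth, normalised to vehicle-treated controls, is reported for a strain bearing genetic alterations in DNA damage repair.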

A short description of assay [4]: NCI Yeast Anticancer Drug Screen. Data for the cln2 rad14 strain (AID 165).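 Further: 0% = growth equal to vehicle treated cultures.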 As to conditions: S. cerevisiae cln2 rad14 strain, stronger effect = higher value. In outline: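 The screen exposed genetically defined yeast (cln2 rad14) to test compounds and scored growth inhibition relative to vehicle-treated controls.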
Assay [5] in a line: NCI Yeast Anticancer Drug Screen. Data for the bub3 strain (AID 167). The settings on record: S. cerevisiae bub3 mutant strain, stronger effect = higher value. In outline: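 Inhibition values come from growth of compound-treated mutant yeast normalised to vehicle-treated controls.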
Assay [6] can be described thus: NCI Yeast Anticancer Drug Screen. Data for the mlh1 rad18 strain (AID 175). As to conditions: S. cerevisiae mlh1 rad18 strain growth inhibition, stronger effect = higher value. A digest of the protocol:
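Compound-treated yeast growth, normalised to vehicle controls. Strain bears defined DNA repair mutations.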

The mark [7] stands for this setting: at 5.0 µM (retest, dose inferred, filed as 0.5).
The mark [8] stands for this setting: at 50.0 µM (retest, dose inferred, filed as 5.0).

Compounds without any hit were thinned out: in the full panel of roughly 79,000, 15% have a hit. Values without a mark were called inactive. Calls of active or inactive are those of the source. No stated cut-off is given here; in the data, active means growth inhibition above about 70%; inactive means the rest.

The source of these data is PubChem BioAssay (NCI).

For `O=C(O)CSc1nc(-c2ccccc2)c(-c2ccccc2)n1-c1ccccn1`, the growth inhibition in assay [1] (setting [7]) was 1%; in assay [1] (setting [8]), 5%; in assay [1] (at 50.0 µM), 76.2% (active); in assay [2] (setting [7]), -6%; in assay [2] (setting [8]), -10%; in assay [2] (at 50.0 µM), 40.5%. For the same compound, the growth inhibition was -12% in assay [3] (setting [7]); 4% in assay [3] (setting [8]); 82.8% (active) in assay [3] (at 50.0 µM); 18% in assay [4] (setting [7]); 4% in assay [4] (setting [8]); 61.8% in assay [4] (at 50.0 µM). Besides, the growth inhibition is -13% in assay [5] (setting [7]); -9% in assay [5] (setting [8]); 47.4% in assay [5] (at 50.0 µM); 8% in assay [6] (setting [7]); 6% in assay [6] (setting [8]); 11.2% in assay [6] (at 50.0 µM).

`Cc1cc(Br)c(N2C3=C(CC4=C2CCCC4=O)C(=O)CCC3)c(Br)c1`: the growth inhibition in assay [1] (setting [7]) was 17%; in assay [1] (setting [8]) it was 90% (active); in assay [1] (at 50.0 µM), 96.8% (active); in assay [2] (setting [7]) it was 7%; in assay [2] (setting [8]) it was 89% (active); in assay [2] (at 50.0 µM), 97.8% (active). The growth inhibition in assay [3] (setting [7]) was -3%; in assay [3] (setting [8]) it was 80% (active); in assay [3] (at 50.0 µM), 97.8% (active); in assay [4] (setting [7]) it was 10%; in assay [4] (setting [8]) it was 94% (active); in assay [4] (at 50.0 µM), 93.5% (active). The growth inhibition in assay [5] (setting [7]) is -10%; in assay [5] (setting [8]) it was 95% (active); in assay [5] (at 50.0 µM), 98.2% (active); in assay [6] (setting [7]) it was 16%; in assay [6] (setting [8]), 97% (active); in assay [6] (at 50.0 µM), 97.8% (active).

Turning to `O=C1C2=Cc3ccccc3CCN2c2ccccc21`, the growth inhibition in assay [1] (setting [7]) is 4%; in assay [1] (setting [8]), 4%; in assay [1] (at 50.0 µM) it was 88.3% (active); in assay [2] (setting [7]), -6%; in assay [2] (setting [8]) it was -6%; in assay [2] (at 50.0 µM) it was 90.7% (active). Also, the growth inhibition in assay [3] (setting [7]) was 1%; in assay [3] (setting [8]), 1%; in assay [3] (at 50.0 µM), 89.8% (active); in assay [4] (setting [7]), -8%; in assay [4] (setting [8]), -8%; in assay [4] (at 50.0 µM) it was 86.2% (active). The growth inhibition in assay [5] (setting [7]) is 2%; in assay [5] (setting [8]), 2%; in assay [5] (at 50.0 µM), 89.8% (active); in assay [6] (setting [7]), 2%; in assay [6] (setting [8]), 2%; in assay [6] (at 50.0 µM), 83.1% (active).

As to `CCCCOP(=O)(OCCCC)C(NS(=O)(=O)c1ccccc1)(C(=O)OCC)C(F)(F)F` (stereo not given), the growth inhibition was 11% in assay [1] (setting [7]); 42% in assay [1] (setting [8]); 99% (active) in assay [1] (at 50.0 µM); 7% in assay [2] (setting [7]); 28% in assay [2] (setting [8]); 99.1% (active) in assay [2] (at 50.0 µM). Moreover, the growth inhibition in assay [3] (setting [7]) is 3%; in assay [3] (setting [8]), 48%; in assay [3] (at 50.0 µM), 99% (active); in assay [4] (setting [7]), 16%; in assay [4] (setting [8]), 63%; in assay [4] (at 50.0 µM) it was 99.2% (active). In addition, the growth inhibition in assay [5] (setting [7]) is 9%; in assay [5] (setting [8]), 47%; in assay [5] (at 50.0 µM) it was 99.2% (active); in assay [6] (setting [7]), 26%; in assay [6] (setting [8]), 79% (active); in assay [6] (at 50.0 µM) it was 99% (active).

`CCCCNC(C)(C)COC(=O)/C=C/c1ccc(OCCCC)cc1`: the growth inhibition in assay [1] (setting [7]) is 6%; in assay [1] (setting [8]) it was 79% (active); in assay [1] (at 50.0 µM), 89.2% (active); in assay [2] (setting [7]) it was -2%; in assay [2] (setting [8]), 47%; in assay [2] (at 50.0 µM), 56.2%. For the same compound, the growth inhibition was 3% in assay [3] (setting [7]); 86% (active) in assay [3] (setting [8]); 75.8% (active) in assay [3] (at 50.0 µM); 3% in assay [4] (setting [7]); 79% (active) in assay [4] (setting [8]); 80% (active) in assay [4] (at 50.0 µM). The growth inhibition in assay [5] (setting [7]) is 4%; in assay [5] (setting [8]) it was 75% (active); in assay [5] (at 50.0 µM), 86.6% (active); in assay [6] (setting [7]) it was 0%; in assay [6] (setting [8]), 81% (active); in assay [6] (at 50.0 µM) it was 89.2% (active).

Take `CC(C)CC(NC(=O)COc1c(Cl)cc(Cl)c(Cl)c1Cl)C(=O)O` (stereo not given): the growth inhibition was 0% in assay [1] (setting [7]); 8% in assay [1] (setting [8]); 13% in assay [1] (at 50.0 µM); -1% in assay [2] (setting [7]); 39% in assay [2] (setting [8]); -8.6% in assay [2] (at 50.0 µM). In addition, the growth inhibition is -1% in assay [3] (setting [7]); 12% in assay [3] (setting [8]); -32.6% in assay [3] (at 50.0 µM); 4% in assay [4] (setting [7]); 19% in assay [4] (setting [8]); 3.35% in assay [4] (at 50.0 µM). The growth inhibition is 5% in assay [5] (setting [7]); 10% in assay [5] (setting [8]); 1% in assay [5] (at 50.0 µM); -2% in assay [6] (setting [7]); 12% in assay [6] (setting [8]); 25.9% in assay [6] (at 50.0 µM).

As to `O=C(c1ccccc1)c1ccccc1S(=O)(=O)Nc1ccccc1`, the growth inhibition is -5% in assay [1] (setting [7]); 79% (active) in assay [1] (setting [8]); 62.9% in assay [1] (at 50.0 µM); -2% in assay [2] (setting [7]); 69% in assay [2] (setting [8]); 27.8% in assay [2] (at 50.0 µM). For the same compound, the growth inhibition was -3% in assay [3] (setting [7]); 77% (active) in assay [3] (setting [8]); 30.2% in assay [3] (at 50.0 µM); -8% in assay [4] (setting [7]); 86% (active) in assay [4] (setting [8]); 62.1% in assay [4] (at 50.0 µM). Further, the growth inhibition was 4% in assay [5] (setting [7]); 91% (active) in assay [5] (setting [8]); 64.2% in assay [5] (at 50.0 µM); -2% in assay [6] (setting [7]); 87% (active) in assay [6] (setting [8]); 72.8% (active) in assay [6] (at 50.0 µM).

As to `CC(C(O)c1ccccc1)[N+](=O)[O-]` (stereo not given), the growth inhibition in assay [1] (setting [7]) is 67%; in assay [1] (setting [8]), 96% (active); in assay [1] (at 50.0 µM), 97% (active); in assay [2] (setting [7]) it was 8%; in assay [2] (setting [8]) it was 41%; in assay [2] (at 50.0 µM), 29.2%. In addition, the growth inhibition in assay [3] (setting [7]) was 6%; in assay [3] (setting [8]) it was 53%; in assay [3] (at 50.0 µM) it was 55.1%; in assay [4] (setting [7]), 3%; in assay [4] (setting [8]), 63%; in assay [4] (at 50.0 µM), 28.1%. Moreover, the growth inhibition was 1% in assay [5] (setting [7]); 78% (active) in assay [5] (setting [8]); 39.6% in assay [5] (at 50.0 µM); 7% in assay [6] (setting [7]); 74% (active) in assay [6] (setting [8]); 38.5% in assay [6] (at 50.0 µM).

Consider `CC(=O)[O-].CC(=O)[O-].CC(=O)[O-].CC(=O)[O-].Cn1c(=O)c2[nH]cnc2n(C)c1=O.Cn1c(=O)c2[nH]cnc2n(C)c1=O.[Rh+2].[Rh+2]`, for which the growth inhibition is 3% in assay [1] (setting [7]); 20% in assay [1] (setting [8]); 43.3% in assay [1] (at 50.0 µM); 12% in assay [2] (setting [7]); 23% in assay [2] (setting [8]); 27.6% in assay [2] (at 50.0 µM). The growth inhibition was 12% in assay [3] (setting [7]); 13% in assay [3] (setting [8]); -39.7% in assay [3] (at 50.0 µM); 9% in assay [4] (setting [7]); 9% in assay [4] (setting [8]); -5.35% in assay [4] (at 50.0 µM). For the same compound, the growth inhibition was 11% in assay [5] (setting [7]); 19% in assay [5] (setting [8]); -29.4% in assay [5] (at 50.0 µM); 48% in assay [6] (setting [7]); 62% in assay [6] (setting [8]); 23.1% in assay [6] (at 50.0 µM).

`O=C(O)CC1(C(=O)O)CCCCC1`: the growth inhibition in assay [1] (setting [7]) is -9%; in assay [1] (setting [8]), 15%; in assay [1] (at 50.0 µM), -16.4%; in assay [2] (setting [7]), -4%; in assay [2] (setting [8]), -1%; in assay [2] (at 50.0 µM), -16.6%. Moreover, the growth inhibition in assay [3] (setting [7]) was -5%; in assay [3] (setting [8]) it was -13%; in assay [3] (at 50.0 µM) it was -21.6%; in assay [4] (setting [7]), 6%; in assay [4] (setting [8]) it was 0%; in assay [4] (at 50.0 µM), 18.4%. For the same compound, the growth inhibition in assay [5] (setting [7]) is -13%; in assay [5] (setting [8]), -14%; in assay [5] (at 50.0 µM), -6.9%; in assay [6] (setting [7]), 11%; in assay [6] (setting [8]), 17%; in assay [6] (at 50.0 µM), 2.7%.
